PubChem BioAssay AID1159580 (chemical genetic matrix, 2015)
Where “and” joins values, the source holds several entries; their conditions need not be identical. Equal entries are not always repeated. About 2,000 (36%) of roughly 5,500 compounds were called active. Roughly 18% stayed inconclusive and do not appear here. Rule as the data show it: active = normalized growth mostly below about 0.91 (no sharp cut-off); inconclusive = no clear call, values can overlap the other calls; inactive = mostly above about 0.92. This is one part of the list.

Assay: chemical genetic growth profiling, strain panel (AID 1159580);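 also: tested at 20 µM; growth read once vehicle control cultures reached saturation at 30 °C; 1 = growth at the plate median or of vehicle wells; lower values mean less growth of the strain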
Settings: S. cerevisiae deletion strains, growth OD
[1] = locus YMR307W, strain GAS1, active compounds read low

Measured: normalized growth

Nc1nc2c(nc(Br)n2C2OC3COP(=O)(O)O[C@@H]3C2O)c(=O)[nH]1 (stereo partly drawn)
inactive: locus YAL040C, strain CLN3, active compounds read low 0.947 | locus YDR363W, strain ESC2, active compounds read low 0.993 | locus YER002W, strain NOP16, active compounds read low 1.02 | locus YGR229C, strain SMI1, active compounds read low 1.02 | [1] 0.998 | locus YNL153C, strain GIM3, active compounds read low 1.05 | locus YNL175C, strain NOP13, active compounds read low 1.02 | locus YNL197C, strain WHI3, active compounds read low 1.01 | locus YNL224C, strain SQS1, active compounds read low 1.02 | locus YOR083W, strain WHI5 (second series), active compounds read low 1.02

COc1cc(OC)c(-c2c(OC)cc(OC)cc2OC)c(OC)c1
inactive: locus YBR021W, strain FUR4, active compounds read low 1.05 | locus YBR229C, strain ROT2, active compounds read low 1.01 | locus YCL029C, strain bik1, active compounds read low 0.997 | locus YDL035C, strain GPR1, active compounds read low 1.02 | locus YDL074C, strain BRE1, active compounds read low 1.06 | locus YDL101C, strain DUN1, active compounds read low 1.03 | locus YDL185W, strain tfp1, active compounds read low 1.03 | locus YDL192W, strain arf1, active compounds read low 1.04 | locus YDR101C, strain arx1, active compounds read low 1.02 | locus YDR162C, strain NBP2, active compounds read low 1.04 | locus YDR318W, strain mcm21, active compounds read low 1.03 | locus YDR388W, active compounds read low 1.01 | locus YDR502C, strain sam2, active compounds read low 1.05 | locus YEL061C, strain CIN8, active compounds read low 1.01 | locus YER110C, active compounds read low 1.02 | locus YER155C, strain BEM2, active compounds read low 1.01 | locus YER167W, strain BCK2, active compounds read low 1.01 | locus YGL078C, strain dbp3, active compounds read low 1.05 | locus YGL086W, strain mad1, active compounds read low 1.04 | locus YGL248W, strain PDE1, active compounds read low 1.03 | locus YGR078C, strain PAC10, active compounds read low 1.06 | locus YGR135W, strain pre9, active compounds read low 1.07 | locus YGR252W, strain gcn5, active compounds read low 1.05 | locus YHR030C, strain SLT2, active compounds read low 0.998 | locus YHR079C, strain IRE1 (second series), active compounds read low 1.02 | locus YHR079C, strain IRE1, active compounds read low 0.998 | locus YHR094C, strain hxt1, active compounds read low 1.03 | locus YHR129C, strain ARP1, active compounds read low 1.01 | locus YHR200W, strain rpn10, active compounds read low 1.03 | locus YIL066C, strain RNR3, active compounds read low 1.02 | locus YIL073C, strain SPO22, active compounds read low 1.1 | locus YIL125W, strain kgd1, active compounds read low 1.01 | locus YIR030C, strain dcg1, active compounds read low 1.02 | locus YJL095W, strain BCK1, active compounds read low 1.09 and 0.999 | locus YJL134W, strain LCB3, active compounds read low 1.01 | locus YJL168C, strain set2, active compounds read low 1.02 | locus YJL187C, strain SWE1 (second series), active compounds read low 1.06 | locus YJR066W, strain TOR1, active compounds read low 0.953 | locus YJR075W, strain HOC1, active compounds read low 1.04 | locus YKL009W, strain mrt4, active compounds read low 1.06 | locus YKL068W, active compounds read low 0.993 | locus YKL085W, strain MDH1 (second series), active compounds read low 1.01 | locus YKL085W, strain MDH1, active compounds read low 1.01 | locus YKL190W, strain CNB1, active compounds read low 1.02 | locus YKR001C, strain vps1, active compounds read low 1.05 | locus YLR039C, strain RIC1, active compounds read low 1.07 | locus YLR058C, strain SHM2, active compounds read low 1.04 | locus YLR102C, strain apc9, active compounds read low 1.01 | locus YLR113W, strain HOG1, active compounds read low 1 | locus YLR262C, strain YPT6, active compounds read low 1.09 | locus YLR268W, strain sec22, active compounds read low 1.02 | locus YLR371W, strain rom2, active compounds read low 1.02 | locus YLR418C, strain cdc73, active compounds read low 1.13 | locus YML016C, strain PPZ1, active compounds read low 1.02 | locus YML032C, strain rad52, active compounds read low 1.04 | locus YML124C, strain tub3, active compounds read low 1.02 | locus YMR078C, strain ctf18, active compounds read low 1.02 | locus YMR223W, strain ubp8, active compounds read low 1.04 | [1] 1.07 | locus YNL067W, strain RPL9B, active compounds read low 1.05 | locus YNL183C, strain NPR1, active compounds read low 0.948 | locus YNL233W, strain BNI4, active compounds read low 1.07 | locus YNL250W, strain rad50, active compounds read low 1.06 | locus YNL271C, strain bni1, active compounds read low 1.02 | locus YNL298W, strain CLA4, active compounds read low 1.03 | locus YNL307C, strain MCK1, active compounds read low 1.03 | locus YNR052C, strain pop2, active compounds read low 1.04 | locus YOL006C, strain TOP1, active compounds read low 1.15 | locus YOL012C, strain htz1 0.971 | locus YOL147C, strain pex11, active compounds read low 1.03 | locus YOR061W, strain CKA2, active compounds read low 1.02 | locus YOR069W, strain VPS5, active compounds read low 1.01 | locus YOR136W, strain idh2, active compounds read low 1.03 | locus YOR144C, strain elg1, active compounds read low 1.02 | locus YOR184W, strain ser1, active compounds read low 1.04 | locus YOR231W, strain MKK1, active compounds read low 0.976 | locus YOR316C, strain cot1, active compounds read low 1.03 | locus YPL256C, strain CLN2, active compounds read low 0.997 | locus YPR119W, strain clb2, active compounds read low 1.01 | locus YPR141C, strain kar3, active compounds read low 1.02 | locus YPR163C, strain tif3, active compounds read low 1.03 | locus YPR167C, strain met16, active compounds read low 1.03 | strain wtn01, active compounds read low 1.03
